Compound activity as filed in PubChem.
In the library only some 11% were active in any assay of this set; here they are far more common.
Pf growth 48h: inhibits P. falciparum growth in the first generation, 48 h | Potency, µM (top dose mostly 28.7 µM), for inactives: at the highest dose activity change, negative = inhibition, hits mostly inhibitors | P. falciparum luciferase growth in erythrocytes, 48 h | hit rate 5.9% among 310,000
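First compound was added to culture medium, then infected red cells at 0.1% parasitemia and 2% hematocrit (final). After incubation at 37 C under 5% CO2, luciferase detection reagent was dispensed and light output recorded.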
AMA1-RON2 inh: AMA1-RON2 (P. falciparum) interaction inhibition | AID 720542 | Potency, µM (highest dose often 58.2 µM), for the others: at the top dose activity change, negative = inhibition, most hits filed as inhibitors | hit rate 0.2% among 360,000 | AlphaScreen AMA1-biotinylated RON2 peptide binding;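 also: 0% = vehicle wells and -100% = peptide control; nearly all actives have a fitted effect of over 45% in size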
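AMA1 (3D7) with his tag at 25 nM final met compounds first, then biotinylated RON2 peptide at 25 nM; detection used donor plus acceptor beads, 10 µg/mL apiece, read by AlphaScreen after 30 min at room temperature.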
AmpC inh detg: blocks E. coli AmpC beta-lactamase in detergent assay; P00811; AmpC hydrolysis of nitrocefin, absorbance 480 nm, 0.01% Triton; AID 485294; Potency, µM (titrated, usually from 114 µM), without a hit: at the top dose activity change, negative = inhibition, actives largely listed as inhibitors; hit rate 0.041% among 370,000;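 also: 0% = no-compound wells and -100% = no-enzyme wells; nearly all actives have a fitted effect of over 25% in size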
Target sequence (P00811 whole entry, looked up): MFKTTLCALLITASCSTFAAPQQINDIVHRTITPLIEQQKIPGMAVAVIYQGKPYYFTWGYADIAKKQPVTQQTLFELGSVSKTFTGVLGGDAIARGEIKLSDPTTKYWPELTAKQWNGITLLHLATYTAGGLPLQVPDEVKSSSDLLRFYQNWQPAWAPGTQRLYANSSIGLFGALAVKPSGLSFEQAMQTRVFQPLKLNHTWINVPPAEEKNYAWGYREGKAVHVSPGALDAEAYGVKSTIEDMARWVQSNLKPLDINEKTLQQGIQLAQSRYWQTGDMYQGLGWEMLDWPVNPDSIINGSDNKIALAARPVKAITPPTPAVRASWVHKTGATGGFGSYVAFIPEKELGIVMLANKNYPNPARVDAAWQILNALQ
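AmpC (5.3 nM in the dispensed reagent) in 20 mM phosphate pH 7.0 with 0.01% (detergent screen) or 0.0001% Triton X-100 was preincubated with compounds for 15 min at room temperature. Nitrocefin was then added from an 800 uM solution, and hydrolysis was followed at 480 nm.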
AmpC inh no detg: AmpC beta-lactamase inhibition without detergent. hit rate 0.52% among 330,000. AID 485341. Potency, µM (highest dose often 57.1 µM), for inactives: top-dose activity change, negative = inhibition, most hits filed as inhibitors. AmpC nitrocefin hydrolysis, absorbance 480 nm, 0.0001% Triton. P00811;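 also: plate controls were no compound for no effect and no enzyme for full effect; nearly all actives have a fitted effect of over 20% in size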
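20 mM phosphate pH 7.0 + 0.01% (detergent screen) or 0.0001% Triton X-100; 5.3 nM AmpC reagent; cpd preinc 15 min RT; nitrocefin (800 uM stock) to start; A480 q20 s × 4 min; Activity was normalised to no-enzyme and no-compound control wells.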
Pf growth 96h: P. falciparum growth inhibition at 96 hours; P. falciparum luciferase reporter growth, 96 h; hit rate 6.9% among 320,000; Potency, µM (top dose mostly 28.7 µM), for the others: at the highest dose activity change, negative = inhibition, most hits filed as inhibitors
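P. falciparum expressing integrated firefly luciferase grown in erythrocytes (2% hematocrit, 0.05% parasitemia final) with compounds for 96 hours at 37 C, 5% CO2. Growth inhibition read as loss of luminescence after adding luciferase detection reagent.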
HCV inhibitor: HCV inhibition | Huh7.5.1 HCVcc-Cre infection, luciferase reporter, 44 h | AID 651820 | Potency, µM (doses to about 41.8 µM), for the others: top-dose activity change, negative = inhibition, usual class: inhibitors | hit rate 3.4% among 340,000
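Compounds are dispensed onto cells plated 4 h earlier at 1,000 per well, with HCVcc-Cre virus (about 0.5 moi) added next. Following 44 h of culture, luminescent signal is measured for 15 sec after 15 min with substrate at room temperature.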
* = called active by the depositor; ? = inconclusive; · = no result given; [ ] = another dose, or the depositor's remark. Calls follow the shape of the dose curve; as a rule, active = well fitted curve in the direction sought with a large enough effect; inconclusive = small, poorly fitted or top-dose-only effect, or another doubt; inactive = no such curve, though single readings can be large; an effect the other way counts as inactive or inconclusive. Unless noted, % is scaled to controls: 0 for no effect and ±100 for the full control effect; potency is read from the fitted curve at half-maximal effect.

SMILES	Pf growth 48h	AMA1-RON2 inh	AmpC inh detg	AmpC inh no detg	Pf growth 96h	HCV inhibitor
CCn1c(COc2ccc3c(c2)CCCC3)nnc1SCC(=O)Nc1ccc(C(=O)OC)cc1	-19%	0%[2.32 µM]	-2%	-1%	9.3µM*	10%
CC(C)(C)c1ccc(OCCSc2nc(-c3cccs3)nc3cc(=O)[nH]n23)cc1	·	·	1%	·	·	·
CCc1ccccc1N(C(=O)c1snc(C(N)=O)c1N)C(C(=O)NCC1CCCO1)c1ccc(N(C)C)cc1 (centres undefined)	?	-1%	?	13%	160%	8%
COc1ccc2c(c1)C=C([C@@H]1C[C@H]3CN(c4ccccc4)C(=O)[C@]34CCCN14)CO2	1.5µM*	?	7%	51%	?	-6%
CCCCn1c(SCc2ccc(Cl)cc2)nc2c1c(=O)[nH]c(=O)n2C	6.6µM*	-3%	-11%	-8%	2%	7%
CCC(C)(C)NC(=O)CN(C(=O)c1ccc(N2CCCC2)nc1)c1ccc(F)cc1	4.1µM*	0%	?	99%	?	6%
O=C(COc1ccccc1F)Nc1ccccc1C(=O)NC1CC1	-9%	21%	1%	-18%	11%	?
S=C1NC2=C(CCC/C2=C\c2ccc(Cl)cc2)C(c2ccc(Cl)cc2)N1 (centres undefined)	?	38%	0%	-53%	?	-8%
COc1ccc(NC(=O)c2ccc(NCCCN3CCOCC3)c([N+](=O)[O-])c2)cc1	?	-24%	?	18%	-3%	13µM*
OC1(c2cccc(C(F)(F)F)c2)CCNCC1	-1%	14%	-12%	-6%	13µM*	2%
Fc1ccccc1CSc1nnc(-c2cnccn2)n1Cc1ccco1	?	0%	?	0%	·	8%
CCOC(=O)C1=CC[C@H]2c3c(c4ccc(OC)cc4n3C)C(=O)C1N2S(=O)(=O)c1ccc(C)cc1	?	-2%	-4%	25%	?	?
O=C(NCc1nc2ccccc2[nH]1)C1=C[C@@H](c2ccc(Br)cc2)C[C@@H](OCc2ccc(CO)cc2)O1	?	33%	-6%	-1%	?	?
CC1CCCC(NC(=O)CN2C(=O)NC(c3ccccc3)(c3ccccc3)C2=O)C1C (centres undefined)	15µM*	-2%	?	-8%	?	-37%
CCc1ccc(NC(=O)C2CCCN(S(=O)(=O)c3c(C)[nH]c(=O)[nH]c3=O)C2)cc1 (centres undefined)	?	2%	-8%	1%	30%	?
S=C(Nc1cc(Cl)cc(Cl)c1)NC1CCN(Cc2ccccc2)CC1	5.9µM*	?	?	-33%	?	10µM*
Cc1ccc(NC(=S)N(CCCN2CCOCC2)Cc2ccco2)cc1	2%	6%	?	-11%	12µM*	4%
O=C(NCCc1cccs1)C1CC(c2cccc(F)c2)=NO1 (centres undefined)	?	1%	0%	20%	1.7µM*	3.5µM*
Cc1ccc(NC(=O)CN(C)C(=O)c2ccc(NC(=O)CC3SC(N4CCCC4)=NC3=O)cc2)cc1 (centres undefined)	-9%	11%	-8%	47%	?	-9%
CC1(C)c2ssc(=S)c2-c2ccccc2N1C(=O)CSC1=NCCS1	?	?	0%	-6%	11%	?
CC(C)c1ccc(/C=C/C(=O)NC(=S)Nc2ccc(CN3CCOCC3)cc2)cc1	?	39%	1%	46%	5.2µM*	?
Cc1ccc(NC(=O)c2cccc(-n3cnnn3)c2)cc1Cl	9.3µM*	10%	-4%	-33%	?	-23%
O=C(Nc1cccc(-c2nnc(-c3ccccc3)o2)c1)C1CC1	?	22%	2%	0%	34%[1.15 µM]	14µM*
CCc1ccc(CN(Cc2ccco2)C(=O)c2ccc(OC)cc2)cc1	·	·	21%	·	·	·
CCCc1cc2c(=O)c(-c3ccccn3)c(C)oc2cc1O	?	9%	-11%	-18%	9.3µM*	-7%
SMILES	Pf growth 48h	AMA1-RON2 inh	AmpC inh detg	AmpC inh no detg	Pf growth 96h	HCV inhibitor
Cc1ccc(S(=O)(=O)c2cn(C)c3cc(N4CCOCC4)c(F)cc3c2=O)c(C)c1	·	·	20%	·	·	·
COC(=O)c1ccc(OCC2c3cc(OC)c(OC)cc3CCN2C(=O)Cc2ccccc2)cc1 (centres undefined)	·	·	-3%	·	·	·
COc1cccc(CNC(=O)CCc2cn(Cc3ccccc3Cl)c3ccccc23)c1	·	·	-5%	·	·	·
Cc1ccc(NC(=O)CSc2nccn2C2CCCC2)cc1Cl	·	·	1%	·	·	·
CC1=C(c2ccc(C)c(C)c2)S(=O)(=O)N(Cc2ccc(C(=O)NC(C)c3ccccc3)cc2)C1=O (centres undefined)	·	·	12%	·	·	·
Cc1ccc(C)c(Nc2c([N+](=O)[O-])cc(C(=O)N3CC(=O)Nc4ccccc43)cc2[N+](=O)[O-])c1	?	-9%	-6%	-2%	13µM*	?
O=C(CCCC1=NS(=O)(=O)c2ccccc2N1)OCc1ccc(Cl)cc1	?	0%	-4%	-29%	?	-12%
Cc1ccc(-c2nnc(Cc3ccc(Cl)cc3)o2)cc1	·	25%	?	0%	-6%	-20%
COc1cccc(NC(=O)Cn2nc(C)c3c(C)n(-c4ccccc4)nc3c2=O)c1	·	·	-3%	·	·	·
COCCCn1cc(C(=O)c2cc(Br)ccc2O)cc(C#N)c1=O	?	-4%	3%	-21%	9.3µM*	-27%
COc1ccc(S(=O)(=O)N2CCN(c3ccccc3OC)CC2)cc1OC	-7%	12%	-13%	-4%	?	16%
CC1CCN(S(=O)(=O)c2ccc(NC(=O)CSc3nnnn3C)cc2)CC1	4%	-2%	-5%	0.16µM*	?	12%
CCOC(=O)N1CCc2c(sc(NC(=O)Cc3ccccc3)c2C(=O)c2ccc(OC)cc2)C1	5.2µM*	-17%	2%	50%	?	?
Cc1ccc(NC(=S)N(CCN2CCOCC2)Cc2ccccc2F)cc1Cl	12µM*	-23%	-7%	51%	?	-8%
Cn1cc(CN2CCN(CCc3ccccc3)C(CCO)C2)cn1 (centres undefined)	3%	-6%	6%	-11%	87%	-2%
Cc1ccccc1C(=O)N1CCN(c2ccc(NC(=O)c3cccc(OC(C)C)c3)cc2)CC1	?	4%	-11%	-19%	-15%	?
O=C1CSc2ccc(C(=O)Nc3cccc(S(=O)(=O)Nc4ccc(Br)cc4)c3)cc2N1	-6%	2%	-3%	-41%	-18%	10µM*
COc1cc(/C=N/NC(=O)C(Cc2c[nH]c3ccccc23)NC(=O)OCC(C)C)cc([N+](=O)[O-])c1OCc1ccccc1 (centres undefined)	?	14%	-3%	-23%	?	2%
Cc1ccc(N2C(=O)CS(=O)(=O)C23C(=O)N(Cc2cccc(F)c2)c2ccccc23)cc1Cl (centres undefined)	·	·	4%	·	·	·
